{
  "source": "PubChem BioAssay AID1117361",
  "about": "(Southern Research Institute, 2015)",
  "note": "About 900 (25%) of roughly 3,600 compounds were called active. These entries were drawn from the full list. Entries with a potency or affinity are not part of this list. A number with no mark means an inactive call. The rule behind the calls is not given here.",
  "data": [
    {"molecular_target": "Protein Tat (Human immunodeficiency virus type 1 group M subtype B (isolate HXB2)) (UniProt P04608)", "experiment": "inhibitors of Tat binding to TAR RNA, dose response, counter-screen for Vif-APOBEC3G degradation inhibitor project, biochemical, fluorescence polarization, FAM-labeled TAR RNA (AID 1117361)", "conditions": "outcome: at 100 µM (top of the series) unless noted; series mostly up to 100 µM; inhibition: at the top concentration", "values": [
      {"smiles": "CCOc1ccc(OCCOc2cccc(C(F)(F)F)c2)cc1", "inhibition": "4.05%"},
      {"smiles": "Cn1c(CN2CCOCC2)nc2cc(NC(=O)c3ccc(F)cc3)ccc21", "inhibition": "4.77%"},
      {"smiles": "C/C(=C1\\SC(N2CCOCC2)=NC1=O)c1ccccc1", "outcome": "inactive"},
      {"smiles": "O=C1N=C(N2CCOCC2)SC1=Cc1ccco1", "inhibition": "6.35%"},
      {"smiles": "COc1cccc(/C=C2\\SC(N)=NC2=O)c1OS(=O)(=O)c1ccccc1", "outcome": "inactive"},
      {"smiles": "COc1cccc(-c2nc3n(n2)C(c2cccs2)C(C(=O)Nc2cccnc2)=C(C)N3)c1", "note": "(configuration not stated)", "outcome": "inactive"},
      {"smiles": "O=C(CCc1ccccc1)NNC(=S)NCCc1ccccc1", "outcome": "inactive"},
      {"smiles": "Cc1cc(C(C)(C)C)ccc1OCCN(C)C", "inhibition": "0.68%"},
      {"smiles": "COCCn1c(Sc2ccc(C)cc2)nc2c1c(=O)[nH]c(=O)n2C", "outcome": "inactive"},
      {"smiles": "Nc1nc(Cl)cc(N2CCC(c3cc(-c4ccc(Cl)cc4Cl)n[nH]3)CC2)n1", "outcome": "inactive"},
      {"smiles": "CCOC(=O)N1CCN(S(=O)(=O)c2ccc3c(c2)C(C)C(=O)N3)CC1", "note": "(configuration not stated)", "inhibition": "8.25%"},
      {"smiles": "O=C(Nc1ccc2oc(=O)ccc2c1)c1ccc(-c2ccc(Cl)cc2)o1", "inhibition": "16.4%"},
      {"smiles": "COc1cccc(/C=N/n2c(N)c(S(=O)(=O)c3cccs3)c3nc4ccccc4nc32)c1", "inhibition": "8.11%"},
      {"smiles": "COc1ccc(S(=O)(=O)N2CCN(C(=O)c3cc(-c4ccccc4OC)n[nH]3)CC2)cc1", "inhibition": "1.67%"},
      {"smiles": "CCCN(C(=S)Nc1ccccc1)C1CCS(=O)(=O)C1", "note": "(configuration not stated)", "outcome": "inactive"},
      {"smiles": "COc1cccc(C2NC(=O)NC(O)(C(F)(F)F)C2C(=O)c2cccnc2)c1OC", "note": "(configuration not stated)", "inhibition": "12.8%"},
      {"smiles": "CCn1c(COc2ccc3c(c2)OCO3)nnc1SCC(=O)c1ccc(Cl)cc1", "inhibition": "3.41%"},
      {"smiles": "Nc1cccc(-c2nc3ccc(N)cc3s2)c1", "inhibition": "3.38%"},
      {"smiles": "Cc1[nH]n(-c2nc(-c3ccccc3F)cc(=O)[nH]2)c(=O)c1CCO", "outcome": "inactive"},
      {"smiles": "NC(=O)C1Cc2ccccc2CN1C(=O)c1nn(Cc2ccccc2)c(=O)c2ccccc12", "note": "(configuration not stated)", "outcome": "inactive"},
      {"smiles": "COc1ccc(C2Nc3ccccc3C(=O)N2c2ccc(Cl)cc2)cc1Cn1cc([N+](=O)[O-])cn1", "note": "(configuration not stated)", "outcome": "inactive"},
      {"smiles": "COc1ccc(/C=N/NC(=O)CN2CCN(Cc3ccccc3)CC2)cc1Br", "inhibition": "8.25%"},
      {"smiles": "Cc1ccc(S(=O)(=O)N=Nc2c(O)[nH]c3ccccc23)cc1", "inhibition": "17.1%"},
      {"smiles": "CN(C)c1ccc(/C=N\\NC(=O)c2csnn2)cc1", "inhibition": "2.03%"},
      {"smiles": "COc1ccc(S(=O)(=O)N2CCC(C(=O)NCc3ccco3)CC2)cc1", "inhibition": "15.5%"},
      {"smiles": "CCC(Cc1ccccc1)NC(=O)C1CCN(S(=O)(=O)c2c(C)noc2C)CC1", "note": "(configuration not stated)", "inhibition": "2.73%"},
      {"smiles": "COc1ccc(OCCNS(=O)(=O)c2ccccc2)cc1", "outcome": "inactive"},
      {"smiles": "CN1CCN(c2ccccc2NC(=O)C(Cc2ccccc2)n2cccc2)CC1", "note": "(configuration not stated)", "inhibition": "2.73%"},
      {"smiles": "CCCCNC(=O)c1onc(CSc2cccc(OCC)c2)c1C(=O)O", "outcome": "inactive"},
      {"smiles": "COc1cccc(Cn2nnc(C(=O)NCCc3ccc(Cl)cc3)c2N)c1", "inhibition": "5.41%"},
      {"smiles": "COc1cccc(-c2nn(C)c3sc(C(=O)Nc4ccc5c(c4)OCCO5)cc23)c1", "inhibition": "4.47% [at 50 µM]"},
      {"smiles": "Cc1nc(N)nc(C)c1Cc1ccccc1", "inhibition": "2.73%"},
      {"smiles": "CCOC(=O)C1=C(N)OC2=C(C(=O)CCC2)C1c1ccc(C)s1", "note": "(configuration not stated)", "inhibition": "5.46%"},
      {"smiles": "O=C(O)Cc1ccc(C(=O)c2ccccc2)s1", "outcome": "inactive"},
      {"smiles": "CCS(=O)(=O)N1CCN(C(=O)CC(C)C)CC1", "inhibition": "0.68%"},
      {"smiles": "Cn1c(-c2ccc(Cl)cc2)ccc(C#N)c1=O", "inhibition": "4.73%"},
      {"smiles": "CCOC(=O)N1CCN(C(=O)c2cnc3n(c2=O)CCS3)CC1", "inhibition": "5.41%"},
      {"smiles": "CCOC(=O)c1c(NC(=O)C(C)N2CCN(C(=O)c3ccco3)CC2)sc2c1CCCC2", "note": "(configuration not stated)", "inhibition": "5.46%"},
      {"smiles": "c1ccc(-n2c(SCc3ccncc3)nnc2-c2ccco2)cc1", "inhibition": "24.3%"},
      {"smiles": "Cn1c(CSc2nnc(SCc3ccccc3)s2)nc2ccccc21", "inhibition": "2.05%"},
      {"smiles": "Nc1nc(SCc2ccccc2Cl)n[nH]1", "outcome": "inactive"},
      {"smiles": "Nc1ccccc1-c1nnc(SCc2ccccc2Cl)[nH]c1=O", "inhibition": "23.2%"},
      {"smiles": "O=C(c1ccc(F)cc1)N1CCC(C(=O)N(Cc2ccccc2)c2ccccc2)CC1", "inhibition": "6.6%"},
      {"smiles": "CCCCNC(=O)Oc1cccc(N2CCCC2=O)c1", "inhibition": "2.7%"},
      {"smiles": "COCCn1c(N)c(NCc2ccccc2)c(=O)n(CC(=O)Nc2cc(C)ccc2C)c1=O", "inhibition": "3.41%"},
      {"smiles": "COc1ccc(C(C)=O)cc1CN1C(=O)NC2(CCCC2)C1=O", "outcome": "inactive"},
      {"smiles": "COc1ccc(S(=O)(=O)N2CCC(NC(=O)OCc3c(Cl)cccc3Cl)CC2)cc1", "outcome": "inactive"},
      {"smiles": "CN1CCN(S(=O)(=O)c2ccc(NC(=O)Nc3cccc(Cl)c3)cc2)CC1", "inhibition": "0.68%"},
      {"smiles": "O=C(CSCc1ccc(Br)cc1)NC1CC1", "inhibition": "14.8%"},
      {"smiles": "Oc1ccc(/C=C/c2cc(O)cc(O)c2)cc1", "outcome": "inactive"},
      {"smiles": "COc1ccc(F)cc1S(=O)(=O)Nc1cc2c3c(c1)CC(=O)N3CCC2", "inhibition": "4.34%"},
      {"smiles": "CCC(C)NC(=O)CSc1nc2n[nH]c(C)c2c(=N)n1-c1ccc(OC)cc1", "note": "(configuration not stated)", "inhibition": "3.41%"},
      {"smiles": "CCOC(=O)C1=C(C)OC(N)=C(C#N)C1c1cc(Cl)c(OCC(N)=O)c(OC)c1", "note": "(configuration not stated)", "inhibition": "18.9%"},
      {"smiles": "CN1C(=O)C2(C(C#N)=C(N)Oc3c2oc(CO)cc3=O)c2ccccc21", "note": "(configuration not stated)", "inhibition": "2.7%"},
      {"smiles": "Cc1nc2ccc(NC(=O)Cc3cccs3)cc2s1", "inhibition": "19.8%"},
      {"smiles": "O=C(Cc1cccs1)Nc1cccc(-c2nc3ccccc3o2)c1", "outcome": "inactive"},
      {"smiles": "COC(=O)c1ccccc1NC(=O)CNC(=O)c1ccc(OC)cc1", "outcome": "inactive"},
      {"smiles": "Cc1ccc(-c2csc(NC(=O)Cc3cccs3)n2)cc1C", "inhibition": "2.05%"},
      {"smiles": "COC(=O)C1=C(CSc2nc3ccccc3o2)NC(=O)NC1c1cc(C)ccc1C", "note": "(configuration not stated)", "inhibition": "1.36%"},
      {"smiles": "COc1ccc(NS(=O)(=O)c2cc(N=Nc3c(O)[nH]c(=O)[nH]c3=O)ccc2Cl)cc1", "outcome": "inactive"},
      {"smiles": "CC1(C)C2CCC1(C)C(OC(=O)C[n+]1ccccc1)C2", "note": "(configuration not stated)", "inhibition": "1.65%"},
      {"smiles": "CCc1ccccc1NC(=O)N1CCc2ccccc21", "outcome": "inactive"},
      {"smiles": "CC(=O)Nc1nnc(SCC(=O)N2CCCc3ccccc32)s1", "outcome": "inactive"},
      {"smiles": "COc1ccc(-c2nc(CS(=O)CC(=O)NC3CCCc4ccccc43)c(C)o2)cc1OC", "note": "(configuration not stated)", "inhibition": "10.1%"},
      {"smiles": "O=S(=O)(c1ccc(Br)s1)N1CCCCC1", "inhibition": "4.73%"},
      {"smiles": "Cc1ccc(S(=O)(=O)N2CCCC(C(=O)O)C2)s1", "note": "(configuration not stated)", "outcome": "inactive"},
      {"smiles": "CCN(CC)CCNC1=NCCn2c1cc1cc(OC)ccc12", "inhibition": "5.46%"},
      {"smiles": "CCc1noc(N)c1C(=O)Nc1ccc(F)c(Cl)c1", "inhibition": "3.38%"},
      {"smiles": "CCNC(=O)NC(=O)C(C)OC(=O)c1oc2ccc(OCC)cc2c1C", "note": "(configuration not stated)", "outcome": "inactive"},
      {"smiles": "Cc1c(-c2ccccc2)nc2ccccc2c1C(=O)O", "inhibition": "10.2%"},
      {"smiles": "Cc1cc(C#N)c2ccccc2n1", "outcome": "inactive"},
      {"smiles": "CCCCOc1ccc(C(=O)OC(C)CN(C)C)cc1", "note": "(configuration not stated)", "inhibition": "4.09%"}
    ]}
  ]
}
